The values below come from PubChem BioAssay AID1508600 (Functional Genomics Laboratory (NCATS/FGL), 2020).

Screen size: about 53,000 sequences; about 3,700 (7%) were called active. This excerpt belongs to a sample that is enriched for actives. Values without a mark were called inactive.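 How the source made its calls: active means gene knockdowns whose robust z-score for IL-1 alpha signal is at least 2 or at most -2, so actives lie on both sides; inactive means the rest.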

A short description of the test: Components of the Cytosolic LPS Sensing Pathway: Gene Identification via Genome-wide siRNA Screen.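 Further: robust z of the log signal after scaling to non-targeting control siRNA wells of the plate.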 Particulars: RAW264.7 macrophages, IL-1a HTRF, actives lie on both sides, screened at 100 nM (by protocol), cells primed 5 h with Pam3CSK4 first. In a few lines: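 Using IL-1a HTRF as read-out, the screen measured release from RAW264.7 cells after 48h siRNA knockdown (100 nM), 5 h Pam3CSK4 priming and 24 h cytosolic LipidA. Values were expressed relative to negative-control wells as robust z-scores.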
(TR-FRET usually uses a lanthanide donor and a delayed reading to cut background.)
For the sequence GGCAAGUUGACCGUGUUUUTT against Dtnb, the z-score was -0.307.
With GGAAGUGGAAUAUGUCACCTT against Cd300lf the figure was -0.206; with GGAACUUUUUCAGAGCUCUTT against Senp3, -1.6.
The value for GGCCAUUAAAUUUAUCAACTT against Aldh3a1 was 1.61.
For the sequence “CCUGCAUUAGCAUGUUAGGTT against Gfral”, the z-score was -0.483.
With GCGCAAGCCGUAUUCGAAGTT against Hoxc12 the figure was 2.95 (active); with GGCACUACCACAAGUAUAGTT against 1700073E17Rik, 0.0893; with GGAAGUAUCGAGAUUCAUGTT against Pitpnm3, 0.0165.
Take CCACCUGUCGAGAUGUCGUTT against Ppp1r13b: the z-score was 1.1.
Consider UGGACUUGCUUCUCACAUCTT against Olfr694, for which the z-score was -2.22 (active).
With GCUCCCAUUAUCAUUCAAATT against D3Ertd751e, the z-score was 1.67.
With CGGAUUACAAACCAUAAAATT against Mex3b, the z-score was -0.497.
GGGCCUCCAUCCUACUAUGTT against Grina: the z-score was 1.65.
For the sequence GCAGAGUCACCUUACUAACTT against Fam122b, the z-score is -0.0407.
Take GCUGCCUACCUGUGAAAGUTT against Pgam2: the z-score is 2.82 (active).
With GGACAUUUUUCAUUUGUGATT against Zfhx4 the figure was 1.28; with GGACUACCUAUGGUUAAAATT against Nup93, -1.58.
As to “GGUGUUAGGAAGUCACAUUTT against Tas2r109”, the z-score is -1.28.
The value for GGUUCUCCAAGGAAAGAGGTT against 2310002L09Rik was 2.8 (active); that for GGCCGAAUUGUGUCUUGGUTT against Dnmt3a was -1.71; that for GGUUCAUGUCAUCUUUAACTT against Calr was -1.21.
As for GGAACAGCAGCUUCCCUAATT against 4930555G01Rik, the z-score was -0.0144.
In the case of “GGUAUAUAGGGCUGUGGCUTT against Pigs”, the z-score is -0.822.
For the sequence GGCUUAAGCAGACGUGUCATT against Lhx8, the z-score was -2.14 (active).
The value for GCAAUCGAGCUGAAACUAGTT against Hat1 was 0.721; that for “GGUCCUUUACAUGAACCGCTT against Vps18” was -0.661; that for GGUCGAAAGAAUAAUUUGUTT against Cct6a was -0.628.
As to GGAAAUCUUCAUGAUCAGUTT against Fam24b, the z-score was -2.24 (active).
GCGAUGCUGGCAAGUAUGUTT against Robo1: the z-score was 0.45.
GCCUCAAUUGUUUACUUAUTT against Edn2: the z-score is 0.404.
